# Several values for one entry are separate records, joined by “and”; a condition that tells them apart may be missing. Equal entries are not always repeated. The panel holds about 83,000 compounds, 20% with a hit somewhere; the sample as a whole holds those more often.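 In brief: 96-well plates, 48 h treatment, single concentration, percent growth endpoint.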 Activity calls are given as the source filed them.
# Test system: IGROV1 ovarian
# Assay: NCI-60 one-dose screen, 48 h (100 = growth as untreated, 0 = no growth, -100 = all killed)
# Details: 0.005 µM
# Protocol: Growth inhibition of the IGROV1 human tumor cell line is measured as a screen for anti-cancer activity. Cells are grown in 96 well plates and exposed to the test compound for 48 hours. Compounds are tested at a single concentration, which is 10^-5 M for most compounds. The reported endpoint is percent growth (GI% or GIPRCNT), where numbers from 0 - 100% represent growth inhibition, and numbers from -100% - 0 represent cell death. For example, a value of 40 represents 60% growth inhibition. A value of 0 means no net growth occurred over the course of the experiment. A value of -40 indicates 40% of cells at the beginning of the experiment died by the end of the experiment. A value of -100 means all cells are dead at the end of the experiment.
# NCI-60 Human Tumor Cell Lines Screen was performed using the standard one-dose NCI protocol, which is described in more detail at https://dtp.cancer.gov/discovery_development/nci-60/default.htm.
# Compounds with GIPRCNT values below 10 were considered active. Activity score was based on GIPRCNT using the following formula: […]
# Score is 0 for GIPRCNT values of 100 or above, 50 for GIPRCNT values of 0, and 100 for GIPRCNT values of -100.
row,Compound,growth
1,CN(C)CCNc1ncc(F)c(-c2cnc3cc(-c4cnn(C)c4)ccn23)n1,108% (inactive)

# Same assay, conditions: 10 µM unless noted
row,Compound,growth
1,NCCOCCOc1ccccc1,103% (inactive)
2,Nc1ccc(-c2nc3ccc4[nH]ncc4c3c3c2CCCC3)cc1F,10.9% (inactive)
3,COc1cc(CNC(=O)CCCC/C=C/C(C)C)ccc1O,96.8% (inactive) and 88.2% (inactive)
4,CCN(C(=O)N1CCN(c2cc3c(cc2F)c(=O)c(C(=O)O)cn3C2CC2)CC1)c1nc(-c2ccccc2)cs1,12.5% (inactive)
5,CCCCCCCCn1ccc2cc(NC(=O)CN3CCN(c4nc(C)cc(N5CCCCC5)n4)CC3)ccc21,73.9% (inactive)
6,COc1ccc(Nc2nn3c(SCC(=O)c4ccc(C)cc4)nnc3s2)cc1,91.4% (inactive)
7,C=C(c1ccc(C(=O)O)cc1)c1cc2c(cc1C)C(C)(C)CCC2(C)C,98.9% (inactive) and 79.8% (inactive)
8,C=C1C(=O)O[C@H]2[C@H]1CC/C(CNS(=O)(=O)c1ccc3ccccc3c1)=C\CC[C@@]1(C)O[C@@H]21,37.1% (inactive)
9,CN(Cc1ccccc1)c1nc(Cl)c(C2CC(c3ccc(F)cc3)=NN2C=O)s1 (stereo not given),89.4% (inactive)
10,O=C(Cn1cc(CN2CCN(c3ccnc4cc(Cl)ccc34)CC2)nn1)Nc1cccc([N+](=O)[O-])c1,-94.7% (active)
11,O=C(/C=C/c1ccccc1)c1cccs1,104% (inactive) and 116% (inactive)
12,Cn1cc2c(=O)nc3c(-c4nc5ccccc5[nH]4)n[nH]n3c2n1,91.8% (inactive)
13,N#Cc1c(N)nnn1Cc1cc(=O)oc2ccc(O)cc12,112% (inactive)
14,CN1Cn2c(ccc2C(F)(F)F)C(=O)CS1(=O)=O,104% (inactive)
15,O=C(NNc1ccccc1)C1CCCN1 (stereo not given),75.1% (inactive)
16,O=C(Nc1ncc(Cc2cccc(C(F)(F)F)c2)s1)c1ccc2c(c1)OCCO2,23.4% (inactive)
17,COc1cc(Cl)cc(-c2nn(C(=O)NS(=O)(=O)c3ccc(Cl)cc3)cc2-c2ccncc2)c1,82.6% (inactive)
18,C=C1C(=O)O[C@H]2[C@H]1CC/C(COC(=O)NCc1ccc(Cn3c(=O)sn(CCCI)c3=O)cc1)=C\CC[C@@]1(C)O[C@@H]21,-0.0888% (active)
19,CN(C)C(=O)c1cc2cnc(Nc3ccc(-c4csc5c(=S)cc(N6CCOCC6)oc45)cc3)nc2n1C1CCCC1,8.93% (active)

row,Compound,growth
1,CCCNNC(=O)/C=C/c1ccc(CNCCc2c(C)[nH]c3ccccc23)cc1,9.05% [2.5 µM] (active)
2,CCOC(=O)n1cc(-c2nonc2-c2cn(C)c3ccc(OC)cc23)c2cc(F)ccc21,73.2% (inactive)
3,CCCCCCCC/C=C\CCCCCCCCOc1ccccc1CC(=O)NCC[N+]1(C)CCOCC1,25.2% (inactive)
4,CN(C)CCCn1c2nc(=O)[nH]c(=O)c-2nc2cc(Cl)c(Cl)cc21,54% (inactive)
5,O=C(CC1(O)C(=O)Nc2ccc(Br)cc21)c1ccc(Cl)cc1 (stereo not given),93.2% (inactive)
6,COc1ccc(/C=C/C(=O)c2cc3c(N)c(C(=O)Nc4ccccc4)sc3nc2C)cc1,31% (inactive)
7,NS(=O)(=O)c1ccc(C(=O)N=Nc2c(O)[nH]c3c(F)cccc23)cc1,99.5% (inactive)
8,N#Cc1cc(-c2ccnc(Nc3ccc(NC(=O)CCl)cc3)n2)ccc1N1CCCC1,-1.3% (active)
9,N#C/C(=C\c1ccc(Br)cc1)n1nnc2c(F)cccc21,-24.3% (active)
10,CCN(CC)CCOc1ccc(/C(=C(\Cl)c2ccccc2)c2ccccc2)cc1,53.6% (inactive)
11,CC(=O)N1N=C(c2ccc(F)cc2)CC1c1sc(N(C)Cc2ccccc2)nc1Cl (stereo not given),96% (inactive)
12,Cn1ccnc1CN1CCSC(C(=O)Nc2ccccc2)C1 (stereo not given),94.5% (inactive)
13,C#Cc1cc(C(=O)Nc2ccc(CN3CCN(C)CC3)c(C(F)(F)F)c2)ccc1C,75.7% (inactive)
14,O=C(Nc1ccc(Cl)c(Cl)c1)Nc1ccc(Cl)c(Cl)c1,-86.4% (active) and 4.75% (active)
15,N#Cc1ccccc1OCC(=O)Nc1nc2c(s1)COc1ccccc1-2,-3.12% (active)
16,CCN(CC)/C([O-])=c1\cccc\c1=C1\N=C(c2ccccc2)N=C1[n+]1ccc(-c2ccccc2)cc1,54.7% (inactive)
17,Nn1c(-c2ccc(Cl)cc2)nc2c(-c3ccc(Cl)cc3)nc3ccc(Cl)cc3c2c1=O,7.14% (active)
18,CCCCCCCCCCCCCCCCCCn1cc(COc2ccc(C=O)cc2)nn1,103% (inactive)
19,C=CCN1C=CC(=O)[C@H](O[Si](C)(C)C(C)(C)C)[C@@H]1/C=C/c1ccccc1,-56.3% [100 µM] (active)

# Same assay, conditions: 30 µM
row,Compound,growth
1,CN(C)CCNc1ncc(F)c(-c2cnc3cc(-c4cnn(C)c4)ccn23)n1,22.6% (inactive)

# Source: PubChem BioAssay (NCI)
